L major viab: Leishmania major promastigote growth inhibition, primary screen; 200,000 compounds, 9% hits; Leishmania major promastigotes, resazurin fluorescence viability; inhibition, % at 10 µM; in the data active = inhibition above about 50%;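 note: promastigotes grown with compound for 44 hours at 28 °C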
WT yeast gro inh: growth inhibition of WT strain, primary screen, mitochondrial fusion inhibitor project, WT and mutant strains, chemical genetic; inhibition, % at 10 µM; 190,000 compounds, 2.1% hits; mitochondrial fusion phenotypic screen; in the data active = inhibition above about 58%; tested in S. cerevisiae
CHOP inh: inhibitors of CHOP promoter induction, primary screen, cell-based, unfolded protein response, luciferase reporter | AID 2732, 2010 | 220,000 compounds, 3.8% hits | inhibition, % at 10 µM | CHO-K1 CHOP-promoter luciferase, tunicamycin-induced, 15-18 h;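 active = compounds that reduced the stress-induced luciferase reporter signal by more than about 70% of percent inhibition, limit read from the data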
Arbovirus inh: antivirals against arbovirus infection, primary screen, cell-based, full library, 10K replicate subset; arbovirus infection cell-based antiviral screen; 200,000 compounds, 0.37% hits; AID 1251, 2008; inhibition, % at 10 µM; in the data active = inhibition above about 30%
Of the large screens only hits and unclear results are named; the others gave an inactive call. Shown are actives, neighbours in structure and some others; about 12% of the full set was active somewhere.

Cc1ccc(C)c(N(CC(=O)NCc2ccc3c(c2)OCO3)C(=O)CCC(=O)Nc2ccccn2)c1	L major viab 56
O=c1c(O)c(-c2ccc3c(c2)OCO3)oc2ccccc12	CHOP inh 73.7
CCOc1cc(/C=N\Nc2ncc(F)c(N3CCOCC3)n2)ccc1Oc1nc(Cl)ncc1F	none (no result: L major viab, WT yeast gro inh, Arbovirus inh)
COc1cccc2c1C(CO)N1C(C#N)C3CC(C(=O)O)C(C1C2)N3C (configuration not stated)	none (no result: L major viab, WT yeast gro inh, Arbovirus inh)
CC[n+]1c(/C=C/Nc2ccccc2)oc2ccc(OC)cc21	none
CCOC(=O)c1ccccc1NC(=O)CSc1ncc(C(=O)OCC)c(N)n1	CHOP inh 75
COC(=O)c1cccc(NC(=S)NCc2ccc(Cl)cc2)c1	none
Cc1cc(N/N=C/c2ccc(N(C)C)cc2)nc(NCc2ccccc2)n1	none (no result: L major viab, WT yeast gro inh, Arbovirus inh)
O=C(Nc1nc(-c2cccs2)c(-c2cccs2)s1)C1CCCC1	WT yeast gro inh 72
COCCN1Cc2cccc(C(=O)NC3CCCCCC3)c2C1=O	WT yeast gro inh 71
Cc1ccc(S(=O)(=O)ON2C(=O)c3ccccc3C2=O)c(C)c1	CHOP inh 93.6
CCNC(=S)N=Nc1c(O)n(Cc2ccc(Cl)cc2)c2ccccc12	none
CC(C)OCCCNc1ncnc2c1[nH]c1ccccc12	L major viab 70 (no result: CHOP inh)
CCC(=O)c1ccc(OCC(O)CN2CCCCC2)cc1 (configuration not stated)	L major viab 66
NS(=O)(=O)c1ccc(CCNC(=O)/C=C/c2ccccc2[N+](=O)[O-])cc1	none
N#CCCN/N=C(/Cc1nc2ccccc2[nH]1)c1cccc(Cl)c1	L major viab 77.6
Cc1nn2c(NCCN(C)C)c3c(nc2c1-c1ccccc1)CCCC3	none (no result: L major viab, WT yeast gro inh, Arbovirus inh)
Cc1cc(C(=O)NCCN2C(=O)S/C(=C\c3cccs3)C2=O)ccc1[N+](=O)[O-]	none
COc1ccc(/C=N\NC(=O)c2ccc(=O)[nH]n2)cc1O	none
CC(C)(C)OC(=O)N1CCC[C@H]1C(=O)N/N=C/c1ccc2ncccc2c1	none (no result: L major viab, WT yeast gro inh, Arbovirus inh)
O=C(NCCN1CCOCC1)c1cc2cc([N+](=O)[O-])ccc2s1	L major viab 66.4
O=C(Cc1csc(N2CCOCC2)n1)N/N=C/c1ccc(Cl)cc1Cl	L major viab 69.3
O=C(Nc1ccc(Cl)c([N+](=O)[O-])c1)C(NCCCO)c1ccccc1 (configuration not stated)	none
O=S(=O)(Nc1nc2ccccc2s1)c1cnc(Cl)c(Br)c1	none (no result: L major viab, WT yeast gro inh, Arbovirus inh)
Cc1ccc(C(c2nnnn2C(C)(C)C)N(Cc2ccco2)Cc2cccs2)cc1 (configuration not stated)	none
C=C(C)c1cccc(C(C)(C)NC(=O)Nc2cc(C)ccc2OC)c1	L major viab 52
CN1CCCN(C(c2ccccc2)c2ccc(Cl)cc2)CC1 (configuration not stated)	L major viab 98.7
CN1CCN(c2oc(COc3ccc(-c4ccccc4)cc3)nc2C#N)CC1	CHOP inh 87
Cc1ccc(/C(N)=N/OC(=O)N2CCOCC2)cc1	none
Clc1ccc(CN(Cc2ccccc2)C(c2cccs2)c2nnnn2C2CCCC2)cc1 (configuration not stated)	L major viab 87
O=C(Nc1ccc2oc(-c3cccnc3)nc2c1)c1ccc([N+](=O)[O-])o1	L major viab 100
COc1ccc2cc(C#N)c(N3CCN(C(=O)c4ccccc4C)CC3)nc2c1	none
CCNCCOC(c1ccccc1)c1ccccc1	none
CN(C(=O)c1ccccc1)c1nc2ccccc2s1	CHOP inh 72.2
CC(C(=O)N1CCCc2c1c(=O)oc1ccc(O)cc21)N1CCc2ccccc2C1 (configuration not stated)	L major viab 94.6
CCOC(=O)N1CCC(=NNS(=O)(=O)c2cccc([N+](=O)[O-])c2)CC1	none
c1ccc(OCCCCn2cnc3ccccc32)cc1	none (no result: CHOP inh)
Cc1cc(OCc2cccc(Cl)c2)c(C)cc1CN1CCOCC1	L major viab 81, WT yeast gro inh 70
CC(C)c1cccc(C(C)C)c1NC(=O)c1ccc(OCC(=O)NCc2ccccc2)cc1	CHOP inh 94
Cc1cc(C)cc(OCc2nnc(SCC(=O)OC(C)C)o2)c1	none
CCOP(=O)(OCC)C(NC(=O)/C=C/c1ccc(OC)cc1)c1ccccc1 (configuration not stated)	none
OC(COc1ccc2c(c1)OCO2)CN1CCc2ccccc2C1 (configuration not stated)	L major viab 74
O=C(OCc1csc(-c2ccccc2)n1)c1ccc(O)cc1	none
COc1ccc(N=Nc2[nH]c3ccc(C)cc3c2O)cc1	CHOP inh 91
Oc1ccc(C(c2nnnn2CCc2ccccc2)N2CCN(c3nc4ccccc4s3)CC2)cc1 (configuration not stated)	none (no result: L major viab, WT yeast gro inh, Arbovirus inh)
Cc1ccc(C(=O)CNc2ccc(Cl)cc2)cc1	none
NC(=O)CC(NC(=O)Cc1ccc(Br)cc1)c1ccc(NCC2CC2)c([N+](=O)[O-])c1 (configuration not stated)	CHOP inh 77 (no result: L major viab, WT yeast gro inh, Arbovirus inh)
c1ccc2c(c1)ccc1ncccc12	none
COc1ccc(/C=N/Nc2nc(-c3cccc(S(=O)(=O)N4CCCC4)c3)cs2)c(OC)c1	L major viab 69
FC(F)(F)c1cc(CCN2C(=S)NC[C@@H]2Cc2ccccc2)cc(C(F)(F)F)c1	WT yeast gro inh 64
CCOC(=O)CNC(=O)C(Cc1ccccc1)NS(=O)(=O)c1cccs1 (configuration not stated)	none
O=C1C2C3C=CC(CC3)C2C(=O)N1/N=C/c1ccc(O)c(O)c1 (configuration not stated)	none
Clc1ccc(OCCN2CCN(c3ncnc4sccc34)CC2)cc1	none (no result: CHOP inh)
COC(=O)CCCC1=CC2=CC(=O)C(C)(OC(=O)c3cccs3)C(=O)C2=CN1C1CC1 (configuration not stated)	none (no result: L major viab, WT yeast gro inh, Arbovirus inh)
CCN1C(=O)c2cccc3c(S(=O)(=O)NCCCN4CCOCC4)ccc1c23	L major viab 78
CCn1c2ccccc2c2cc(NC(=O)c3cc(OC)c(OC)c(OC)c3)ccc21	none
CC1=C(C)/C(=N/OC(=O)c2cccc([N+](=O)[O-])c2)C=CC1=O	L major viab 100, CHOP inh 92
Cc1cc(C)c2ccc(=O)n(CC(=O)N/N=C/c3ccccc3Cl)c2n1	none (no result: L major viab, WT yeast gro inh, Arbovirus inh)
CCn1c(CNC(=O)c2ccco2)nnc1SCC(=O)Nc1ccc(Br)cc1F	none
Cc1cc(C(=O)CSc2nc3ccccc3[nH]2)c(C)n1Cc1ccco1	L major viab 95
CCNC(=S)N/N=C/c1cn(Cc2ccccc2F)c2ccccc12	CHOP inh 77
CCOC(=O)C1CCN(c2nc(C)nc3c2oc2ccccc23)CC1	CHOP inh 75 (no result: L major viab)
COc1ccc(S(=O)(=O)N(C)CC(=O)Nc2cccc(C(C)=O)c2)cc1Cl	none
Cc1cccc(CSCCNC(=S)Nc2ccccc2)c1	WT yeast gro inh 71
